Reference: PubChem BioAssay (EPA / NIEHS)
Several values for one entry are separate records, joined by “and”; a condition that tells them apart may be missing. Equal entries are not always repeated. Inconclusive results are not listed. Activity calls are given as the source filed them. How the source made its calls, unless noted: active means hit-call score of the fitted dose curve at least 0.9, where 1 is the maximum; inconclusive means response in the unintended direction; inactive means score below 0.9.

How the values were obtained:
[1] = CCTE_Mundy_HCI_iCellGluta_NOG_NeuriteLength: CCTE's Neurite Outgrowth Assay in iCellGluta cells for Neurite Length, Mundy Lab (AID 2284318)
Procedure, shortened: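 Automated high-content imaging of betaIII-tubulin (Alexa Fluor-488) and Hoechst-stained cells gave neurite length, normalized to the DMSO baseline.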

TTR (gene 7276) = assay: CCTE_GLTED_hTTR_0.5uM: CCTE's human Transthyretin (hTTR) Inhibition Assay, with 0.5uM TTR, Great Lakes Toxicology and Ecology Division (GLTED) Lab (AID 2284320; active means hit-call score of the fitted dose curve at least 0.9, where 1 is the maximum; inactive means score below 0.9)
Procedure, shortened: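 Cell-free displacement assay in which human TTR at 0.5 uM was incubated with test chemical for 2 h. Displacement of the ANSA probe was read by fluorescence at 380 nm excitation/475 nm emission. Loss of signal was fitted in the positive direction versus DMSO.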

IYD (gene 389434) = assay: CCTE_GLTED_hIYD: CCTE's human Iodotyrosine Deiodinase (xIYD) Inhibition Assay, Great Lakes Toxicology and Ecology Division (GLTED) Lab (AID 2284317);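 further: cell-free human IYD enzyme made in baculovirus insect cells; iodide freed from monoiodotyrosine measured by cerium arsenite color change at 420 nm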
Procedure, shortened: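 Human IYD expressed in a baculovirus-insect cell system was incubated 3 h with monoiodotyrosine and test chemical. Released iodide, separated on Dowex columns, was quantified by the Sandell-Kolthoff reaction at 420 nm; plates were normalized to MNT and DMSO/NaOH controls.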

[2] = VALA_MIGHUV2_CellCount: Viability Assessment in the VALA Sciences human Umbilical Vein Endothelial Cell Migration (MIGHUV) Assay, Area of Scratch Wound after Recovery (AID 2284314)
Procedure, shortened: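 Scratch-wounded HUVEC monolayers received test chemical within 30 min, 6-point concentration response in triplicate, 0.1 % DMSO vehicle. After 24 h wound recovery, fixed cells were Hoechst-stained and nuclei imaged; loss of signal versus DMSO indicates reduced viability.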

[3] = VALA_MIGHUV2_Bcatenin: VALA Sciences human Umbilical Vein Endothelial Cell Migration (MIGHUV) Assay, Nuclear Translocation of beta-Catenin after Recovery (AID 2284315)
Procedure, shortened: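 HUVEC (4000 cells/well) scratch-wounded, dosed within 30 min over 6 concentrations in triplicate, recovered 24 h. After fixation, Hoechst and anti-beta-catenin immunofluorescence imaged for nuclear CTNB. Gain of signal versus 0.1% DMSO.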

[4] = VALA_MIGHUV2_WoundArea: VALA Sciences human Umbilical Vein Endothelial Cell Migration (MIGHUV) Assay, Area of Scratch Wound after Recovery (AID 2284316)
Procedure, shortened: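 HUVEC seeded at 9000 cells/well, scratched after 24 h; test chemical added within 30 min, 6-point concentration response in triplicate (0.1% DMSO vehicle). After 24 h wound recovery, cells fixed and Hoechst-stained nuclei in wound area imaged; Cytochalasin D reference control.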

[5] = IUF_NPC2b_neuronal_migration_120hr: Leibniz Research Institute for Environmental Medicine (IUF) 120-hour Neural Progenitor Cell Migration Assay for Neuron Migration (NPC2b) (AID 2284300; active means hit-call score of the fitted dose curve at least 0.9, where 1 is the maximum; inactive means score below 0.9)
Procedure, shortened: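 Read-out is mean distance from sphere edge to each TUBB3-positive neuron at 120 h, expressed relative to radial glia migration distance and to DMSO baseline. Single 0.3 mm human NPC spheres differentiated on laminin under continuous compound exposure.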

[6] = IUF_NPC3_neuronal_differentiation_120hr: Leibniz Research Institute for Environmental Medicine (IUF) 120-hour Neuronal Differentiation Assay (NPC3) (AID 2284301; active means hit-call score of the fitted dose curve at least 0.9, where 1 is the maximum; inactive means score below 0.9)
Procedure, shortened: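 Single 0.3 mm neurospheres from human fetal cortex were plated in differentiation medium containing test compound. Medium was half-replaced on day 3. After 120 h cells were fixed, immunostained and imaged, and neuronal fraction was scored against DMSO control.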

[7] = IUF_NPC4_neurite_length_120hr: Leibniz Research Institute for Environmental Medicine (IUF) 120-hour Neuronal Morphology Assay for Neurite Length (NPC4) (AID 2284302; active means hit-call score of the fitted dose curve at least 0.9, where 1 is the maximum; inactive means score below 0.9)
Procedure, shortened: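 Read-out is mean neurite length in µm of TUBB3-positive neurons, skeletonized from high-content fluorescence images after 120 h. Single 0.3 mm primary human neural progenitor spheres differentiated on poly-D-lysine/laminin under continuous compound exposure; DMSO was baseline.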

[8] = IUF_NPC5_oligodendrocyte_differentiation_120hr: Leibniz Research Institute for Environmental Medicine (IUF) 120-hour Oligodendrocyte Differentiation Assay (NPC5) (AID 2284304);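 further: primary human fetal neural progenitor spheres plated to migrate and differentiate; share of O4-positive cells among Hoechst nuclei found by CNN image analysis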
Procedure, shortened: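 Oligodendrocyte differentiation was scored after 120 h as the O4-positive share of Hoechst-stained nuclei across the neurosphere migration area, using a trained convolutional neural network on high-content fluorescence images. Human fetal neural progenitor spheres were dosed from day 0, normalised to DMSO.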

[9] = IUF_NPC4_neurite_area_120hr: Leibniz Research Institute for Environmental Medicine (IUF) 120-hour Neuronal Morphology Assay for Neurite Area (NPC4) (AID 2284305)
Procedure, shortened: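 Neurite area is read out as the mean pixel area, excluding nuclei, of skeletonized TUBB3-positive neurons imaged after 120 h. Primary human neural progenitor spheres differentiated on poly-D-lysine/laminin with compound present from day 0. Activity was referenced to DMSO controls.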

[10] = IUF_NPC2-5_cytotoxicity_120hr: Cytotoxicity Assessment at 120 hours in the Leibniz Research Institute for Environmental Medicine (IUF) Neural Progenitor Cell Migration and Differentiation Assay (NPC2-5) (AID 2284307);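 on AC50: LDH released into supernatant as membrane damage marker via resorufin fluorescence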
Procedure, shortened: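 Sphere plating starts differentiation and exposure together at day 0. Compound solution is half-replaced on day 3. At 120 h, medium supernatant is taken for an LDH membrane-integrity read based on resazurin reduction to resorufin fluorescence.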

[11] = IUF_NPC2-5_cell_number_120hr: Cell Number Assessment at 120 hours in the Leibniz Research Institute for Environmental Medicine (IUF) Neural Progenitor Cell Migration and Differentiation Assay (NPC2-5) (AID 2284308; active means hit-call score of the fitted dose curve at least 0.9, where 1 is the maximum; inactive means score below 0.9;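 further: count of Hoechst-stained nuclei in migration zone around plated human neural progenitor spheres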)
Procedure, shortened: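 hNPC spheres, one per well, PDL/laminin, N2 medium, 37C, 5% CO2. Dosing day 0 → half-medium change with fresh compound day 3 → fix 120 h. Readout: Hoechst+ nuclei count, migration area; 7 concentrations plus solvent control.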

[12] = VALA_TUBHUV_Antagonist_CellCount: Viability Assessment in the VALA Sciences human Umbilical Vein Endothelial Tubule Formation (TUBHUV) Antagonism Assay (AID 2284310)
Procedure, shortened: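 HUVEC co-cultured with HDF (1:3) 3 days in 10 ng/ml VEGF, then 3 days with compounds in VEGF medium. Fixed, nuclear stain and CD31 immunofluorescence, imaged; cell counts fitted versus 0.1% DMSO, loss of signal read as lower viability.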

[13] = VALA_TUBIPS_Agonist_TubuleLength: VALA Sciences human iPS-derived Endothelial Tubule Formation (TUBIPS) Agonism Assay (AID 2284311)
Procedure, shortened: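 Human iPS-derived endothelial cells were exposed to compound for 72 h. Tubule formation was imaged by high-content fluorescence and scored as gain of signal relative to DMSO vehicle (agonist mode).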

[14] = IUF_NPC2-5_viability_120hr: Viability Assessment at 120 hours in the Leibniz Research Institute for Environmental Medicine (IUF) Neural Progenitor Cell Migration and Differentiation Assay (NPC2-5) (AID 2284312; active means hit-call score of the fitted dose curve at least 0.9, where 1 is the maximum; inactive means score below 0.9)
Procedure, shortened: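 Alamar blue resorufin fluorescence read after 5 days of differentiation, with compound present from day 0 and replenished at day 3. Primary hNPC spheres on laminin-coated plates, 37C; seven concentrations plus solvent control, fitted against DMSO.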

[15] = VALA_TUBIPS_Antagonist_TubuleLength: VALA Sciences human iPS-derived Endothelial Tubule Formation (TUBIPS) Antagonist Assay (AID 2284313)
Procedure, shortened: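 Cells grown 3 days with 10 ng/ml VEGF, then exposed to compounds in VEGF medium for another 3 days. After fixation, nuclear stain and CD31 immunofluorescence imaging gave mean total tubule length against 0.1% DMSO; suramin (100 uM) inhibition control.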

[16] = VALA_TUBHUV_Agonist_CellCount: Viability Assessment in the VALA Sciences human Umbilical Vein Endothelial Tubule Formation (TUBHUV) Agonism Assay (AID 2284309)
Procedure, shortened: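 HUVEC co-cultured 1:3 with HDF for 3 days in 10 ng/ml VEGF, then compounds added in VEGF medium for a further 3 days (72 h). Nuclear-stain/CD31 imaging cell count. Positive-direction fit versus 0.1% DMSO vehicle.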

[17] = IUF_NPC2-5_cytotoxicity_72hr: Cytotoxicity Assessment at 72 hours in the Leibniz Research Institute for Environmental Medicine (IUF) Neural Progenitor Cell Migration and Differentiation Assay for Cytotoxicity (NPC2-5) (AID 2284306);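 further: LDH release into supernatant measured by resorufin fluorescence marking membrane damage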
Procedure, shortened: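 Membrane integrity loss was scored from fluorescence (RFU) of resorufin generated by LDH in culture supernatant, 72 h after dosing. Differentiating human progenitor spheres received seven serial compound concentrations alongside a solvent control.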

[18] = CCTE_Deisenroth_5AR_NBTE_donor: CCTE's 5alpha-reductase NanoBRET Target Engagement Assay […], Deisenroth Lab (AID 2284319; active means hit-call score of the fitted dose curve at least 0.9, where 1 is the maximum; inactive means score below 0.9); conditions: actives raise or lower the signal
Procedure, shortened: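 SRD5A2-NanoLuc, HEK293T, 20 h expression. Chemical 10 nM - 29.9 uM, 8 conc, duplicate; 3 h preincubation + 2 h testosterone tracer. Nano-Glo substrate plus extracellular NanoLuc inhibitor; donor lum 460 nm. DMSO baseline, bidirectional fit.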

Compound: FC(F)=C(F)C(F)(F)C(F)(F)C(F)(F)C(F)(F)C(F)(F)C(F)(F)F
- outcome [1]: inactive
- AC50 (TTR (gene 7276)): 62.1 µM (active)

Compound: NC(=O)NN=Cc1ccc([N+](=O)[O-])o1
- AC50 (IYD (gene 389434)): 74.4 µM (active)

Compound: CCCCCCCCCCCCCCCCOS(=O)(=O)O
- AC50 (IYD (gene 389434)): 32.7 µM (active)

Compound: CCCCCCCCCC
- outcome [2]: inactive
- outcome [3]: inactive
- outcome [4]: inactive

Compound: O=C(Cl)C(F)(F)C(F)(F)C(F)(F)C(=O)Cl
- outcome [1]: inactive

Compound: CCCC(CCC)C(=O)O
- outcome [5]: inactive
- AC50 [6]: 2200 µM (active)
- AC50 [7]: 2180 µM (active)
- AC50 [8]: 999 µM (active)
- outcome [9]: inactive
- AC50 [10]: 1400 µM (active)
- AC50 [11]: 2210 µM (active)
- outcome [12]: inactive
- outcome [13]: inactive
- AC50 [14]: 1030 µM (active)
- outcome [15]: inactive

Compound: c1ccc2cc3ccccc3cc2c1
- outcome [1]: inactive

Compound: C[C@]12C=CC(=O)C=C1CC[C@H]1[C@@H]3C[C@@H](O)[C@](O)(C(=O)CO)[C@@]3(C)C[C@H](O)[C@@]12F
- AC50 [1]: 19.8 µM (active)

Compound: OCCNCCO
- outcome [16]: inactive
- outcome [12]: inactive

Compound: OC(O)(C(F)C(O)(O)C(F)(F)F)C(F)(F)F
- outcome [1]: inactive

Compound: Nc1ccn([C@@H]2O[C@H](CO)[C@@H](O)[C@@H]2O)c(=O)n1
- outcome [5]: inactive
- AC50 [6]: 0.0137 µM (active)
- outcome [7]: inactive
- outcome [9]: inactive
- AC50 [17]: 0.237 µM (active)
- AC50 [10]: 0.0802 µM (active)
- AC50 [11]: 0.743 µM (active)
- outcome [14]: inactive
- AC50 [1]: 741 nM (active) and 1.09 µM (active)

Compound: Cn1cc[nH]c1=S
- outcome [5]: inactive
- outcome [6]: inactive
- outcome [7]: inactive
- outcome [8]: inactive
- outcome [9]: inactive
- outcome [17]: inactive
- outcome [10]: inactive
- outcome [11]: inactive
- outcome [16]: inactive
- outcome [12]: inactive
- outcome [13]: inactive
- outcome [14]: inactive
- outcome [2]: inactive
- outcome [4]: inactive
- outcome [1]: inactive

Compound: CCN(CC)C(=S)SSC(=S)N(CC)CC
- outcome [13]: inactive
- outcome [4]: inactive
- AC50 [18]: 50 µM (active)

Compound: CCCCCCCC/C=C\CCCCCCCC(=O)OC[C@@H](O)[C@H]1OC[C@H](O)[C@H]1O
- outcome [18]: inactive

Compound: FC(F)(F)C(F)(F)C(F)(F)C(F)(F)C(F)(F)C(F)(F)I
- outcome [1]: inactive

Compound: O=S(=O)(O)CCC(F)(F)C(F)(F)C(F)(F)C(F)(F)C(F)(F)C(F)(F)F
- AC50 (TTR (gene 7276)): 5.35 µM (active)

Compound: O=S(=O)(O)c1ccc(N=Nc2c(O)ccc3cc(S(=O)(=O)O)ccc23)cc1
- AC50 [18]: 36.5 µM (active)

Compound: CCCCCOC(C)=O
- outcome [18]: inactive
